PubChem BioAssay AID588819 (The Scripps Research Institute Molecular Screening Center, 2011)
In all, about 360,000 compounds went through this assay and about 320 (0.089%) were called active. No stated cut-off is given here; in the data, active means activation above about 19% (passing the limit was not always enough); inactive means the rest. Only a selection was taken, and actives are over-represented in it overall.

target: Muscarinic acetylcholine receptor M1 (Homo sapiens) (UniProt P11229); experiment: human M1 muscarinic receptor positive allosteric modulators, primary screen, CHO-K1 cells, Fluo-8 calcium fluorescence, 1536-well (AID 588819); details: CHO-K1 hM1, Fluo-8 calcium fluorescence, ACh EC20; at 3 µM; hits give high values; 0% = ACh EC20, 100% = maximal ACh
Sequence (P11229 whole entry, looked up): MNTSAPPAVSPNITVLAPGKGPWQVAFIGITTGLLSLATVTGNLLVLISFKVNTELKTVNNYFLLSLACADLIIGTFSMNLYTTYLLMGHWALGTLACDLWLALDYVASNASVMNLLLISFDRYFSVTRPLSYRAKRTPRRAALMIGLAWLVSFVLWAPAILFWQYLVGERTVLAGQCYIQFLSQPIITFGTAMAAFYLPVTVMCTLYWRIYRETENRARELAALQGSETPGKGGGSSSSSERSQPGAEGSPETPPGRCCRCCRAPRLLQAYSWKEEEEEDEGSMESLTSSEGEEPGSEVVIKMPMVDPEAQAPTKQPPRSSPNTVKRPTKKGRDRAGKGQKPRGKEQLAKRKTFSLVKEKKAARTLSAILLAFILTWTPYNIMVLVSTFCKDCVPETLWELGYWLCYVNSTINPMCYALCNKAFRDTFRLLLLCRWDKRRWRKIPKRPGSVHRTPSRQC

activation, inactive:
CCCCN(C)c1ccc([N+](=O)[O-])cc1 -3.31%
O=C(CCC(=O)N1CCN(S(=O)(=O)c2ccc(Cl)cc2)CC1)NCc1cccc(C(F)(F)F)c1 -4.55%
CC(=O)c1ccc(S(=O)(=O)Nc2ccc(-c3ccc4nncn4n3)cc2)cc1 7.59%
O=C(Cc1ccccc1)NCC1OCCc2ccccc21 (configuration not stated) -5.39%
Cc1ccc(C(O)P(=O)(OC(C)C)c2ccc(N(C)C)cc2)cc1 (configuration not stated) 9.51%
CC1(c2nnc(-c3ccncc3)o2)CC(c2cccnc2)=NO1 (configuration not stated) -4.79%
O=C(N/N=C/C=C/c1ccco1)c1cccs1 8.09%
CCCSC(=S)NC1CCS(=O)(=O)C1 (configuration not stated) 0.86%
O=[N+]([O-])c1c(NCCO)cc(Sc2nc3ccccc3s2)c2nonc12 1.97%
O=C(C1CCN(C2CCN(Cc3ccc4cc(F)ccc4n3)CC2)CC1)N1CCCC1 8.71%
Cc1cc(=O)oc(C)c1C(=O)Nc1cnc2ccccc2c1 1%
CCN(CC(=O)Nc1ccc(OC)cc1)C(=O)c1ccc(Cl)c(S(=O)(=O)N2CCCC2)c1 9.99%
CCOC(=O)C1(Cc2cccc(OC)c2)CCCN(S(=O)(=O)c2cccnc2)C1 (configuration not stated) 6.27%
COCCNC(=O)NC(=O)COC(=O)C1(c2ccc(Cl)cc2)CC1 -0.78%
COc1ccc(S(=O)(=O)N2CCN(C(=O)c3cc(C)oc3C)CC2)cc1 10.8%
O=c1c2c(ncn1Cc1ccccc1)nc1n2CCC1 7.79%
COC(=O)c1ccc2ccccc2c1OC1OC(CO)C(O)C(O)C1NC(C)=O (configuration not stated) 9.3%
NC(=O)C1CCN(Cc2nc3c(Br)cc(Br)cc3c(=O)[nH]2)CC1 8.06%
COc1ccc(N2CCC(CNC(=S)Nc3c(C)cccc3C)C2)cc1 (configuration not stated) -4.84%
C=CCn1c2ccccc2c2nnc(SCc3[nH]c(=O)[nH]c3C(=O)CCCCC(=O)OCC)nc21 -3.32%
COc1ccccc1C(=O)Nc1nc2nc(-c3ccccc3)cc(=O)n2[nH]1 10.9%
O=C(O)Cc1csc(NC(=O)CSc2nnnn2-c2ccc(O)cc2)n1 11.2%
COC(=O)CC(=O)N1CCN(c2ccc(Cl)c(Cl)c2)CC1 -9.1%
O=C(N/C(=C\c1ccc(O)cc1)C(=O)N1CCCCC1)c1ccccc1 -7.21%
CCOC(=O)c1sc(/N=C/C2=C(O)CC(C)(C)CC2=O)c(C(=O)OCC)c1C 2.16%
Cc1ccc2nc(SCC(=O)N3CCN(c4ccccc4)CC3)nc(=O)n2c1 3.95%
CN(C)CCN(Cc1ccccc1)S(=O)(=O)c1csc(C(N)=O)c1 10.5%
CCCCNC(=O)OC(C)CNC(=O)OC (configuration not stated) 4.6%
COC(=O)c1ccc2nc(-c3ccc(Cl)cc3)c(Cc3cccc(F)c3)n2c1 -0.44%
CCN(CC)C(=O)CSc1ncnc2c1cnn2-c1ccccc1 1.79%
O=C(Nc1ccccc1C(=O)NCCCn1ccnc1)c1ccc(Cl)cc1Cl 7.21%
OC(c1nc2ccc(F)cc2[nH]1)C(O)c1nc2ccc(F)cc2[nH]1 (configuration not stated) 3.09%
CC(C)c1nnc(NC(=O)C2CCCN2S(=O)(=O)c2ccc(Cl)cc2)s1 (configuration not stated) 10.2%
O=C(Cn1nc(Cc2cccnc2)c2ccccc2c1=O)NCC1COc2ccccc2O1 (configuration not stated) 9.27%
CCOc1ccc(N2CC(C(=O)N/N=C/c3sccc3C)CC2=O)cc1 (configuration not stated) 1.58%
CCCC1NC(=O)NC(C)=C1C(=O)OCC (configuration not stated) 3.33%
CC1CN/C(=C\C(=O)c2ccc(Br)cc2)C(=O)N1 (configuration not stated) 5.69%
CCC(C)[C@H](NC(=O)N1CCn2c1nc1ccccc12)C(=O)NCc1ccc(OC)cc1 (some centres not stated) 0.16%
COc1ccc(-n2nc3c(c2NC(=O)c2ccc(N4C(=O)CCC4=O)cc2)CSC3)cc1 1.99%
CCOc1cc(C(=O)Nc2ccc(S(=O)(=O)Nc3cnc4ccccc4n3)cc2)cc(OCC)c1OCC 7.77%
Cc1ccc(CN2CCN(c3ccccc3Cl)CC2)o1 5.74%
CCC1(CC)C(=O)C2=C3C1[C@H](C(=O)OC)C=C(C(=O)OC)C[C@H]3[C@H]1C(=O)N(Cc3ccccc3)C(=O)[C@H]1[C@H]2C (some centres not stated) -6.86%
Cc1ccc(S(=O)(=O)NC(=O)N2CCCN(Cc3ccc(F)cc3)CC2)cc1 5.25%
COCCCNC(=O)C1CC(=O)N(c2ccc(C)cc2)C1 (configuration not stated) 1.45%
COCCn1c(SCC(=O)Nc2ccc3c(c2)CCC3)nc2ccccc2c1=O 5.21%
CN1/C(=C\C=C2\N=C(c3ccc(F)cc3)OC2=O)C(C)(C)c2ccccc21 -5.26%
COc1cc(C(=O)N(C)Cc2cccc(OC)c2OC)ccc1OCC(=O)Nc1cccc(C(F)(F)F)c1 -5.88%
CN(C(=O)c1cccc(NC(=O)Cc2ccc(NC(=O)C3CCN(C(=O)C4CCCCC4)CC3)cc2)c1)C1CCC1 0.54%
CC(Oc1ccc(F)cc1)C(=O)N1CCN(c2ncccn2)CC1 (configuration not stated) 0.98%
CCn1c(-c2cccnc2Cl)nc2cc(C)c(C)cc21 2.37%
COc1ccc(C(=O)NCC2CCCN2S(=O)(=O)c2cccs2)cc1OC (configuration not stated) 6.88%
O=C(Nc1ccc(S(=O)(=O)Nc2ncccn2)cc1)c1cncc(Br)c1 0.19%
CCOP(=O)(OCC)C(Nc1ccc([N+](=O)[O-])cc1)c1ccc(Cl)cc1 (configuration not stated) -2.85%
O=c1[nH]c(CN2CCN(S(=O)(=O)c3ccc4c(c3)OCCO4)CC2)nc2sc3c(c12)CCCC3 12.9%
CCC(=O)N1CCCC1(C)C(=O)Nc1ccc2c(c1)CCN2C(C)=O (configuration not stated) 8.84%
Cc1ccc(S(=O)(=O)N2CCC(C(=O)N[C@@H](C)C(=O)NCc3ccccc3)CC2)cc1 3.35%
Cc1cccc(Nc2ccccc2C(=O)NCc2ccco2)c1C -3.33%
Cc1ccc(N2C(=O)c3ccccc3C2(O)c2ncc[nH]2)cc1 (configuration not stated) 8.87%
CC(C)c1ccc2c(c1)c(SC(C)(C)C)c(CC(C)(C)C(=O)O)n2Cc1ccc(Cl)cc1 -0.45%
Cc1ccccc1S(=O)(=O)NC(=O)C1(C)CCN1C(=O)Cc1ccc(Cl)cc1Cl (configuration not stated) 4.98%
CCN(CC)CCn1c(=S)[nH]c2ncccc2c1=O 1.96%
CN=C(Nc1cccc(S(=O)(=O)N2CCOCC2)c1)c1ccccc1 -5.57%
Cc1nn(Cc2ccccc2)c(C)c1C(=O)NCCCN1CCCC1=O 3.09%
CN(c1ccccc1)S(=O)(=O)c1cccc(C(=O)NNC(=O)c2ccncc2)c1 1.76%
CS(=O)(=O)N(CC(=O)NC1CCCC1)Cc1ccc(F)cc1 0.34%
CCOCCOC(=O)C1=C(C)NC(=O)NC1c1ccc2c(c1)OCO2 (configuration not stated) 6.2%
Cc1cc(C)c(S(=O)(=O)c2ccc(F)cc2C)c(=O)[nH]1 2.45%
Cc1nc2ccc(NC(=O)c3cccc(S(=O)(=O)N4CCOCC4)c3)cc2s1 3.59%
COC(=O)c1ccc(C(=O)Nc2cc(Cl)ccc2Cl)cc1NC(=O)c1ccccc1C 7.99%

activation, active:
Nc1nnnn1/N=C/c1cc([N+](=O)[O-])ccc1O 26.2%
COc1ccc(NC(=O)c2cnc(NS(=O)(=O)c3ccccc3)nc2)cc1 29.7%
CSc1nc(C)cc(SC(C(C)=O)C(=O)Nc2ccccc2)n1 (configuration not stated) 23.1%
COc1ccccc1NC(=O)C1CCCN1S(=O)(=O)c1ccc(Cl)cc1 (configuration not stated) 28.2%
CN(CC(=O)Nc1cccc(F)c1)C(=O)CC1CCCC1 29.7%
CSCCC(NC(=O)c1ccco1)C(=O)OCC(=O)Nc1ncc(Cl)c(C)c1Cl (configuration not stated) 20.9%
COCCn1c(SCC(=O)N2CCCCCC2)nc2c(c1=O)SCC2 26.5%
O=C(c1ccco1)N1CCN(C(=O)C2CC(c3ccc(F)cc3)=NO2)CC1 (configuration not stated) 25.8%
